Measured values taken from the supplement of paper PMC13172266.
Where a name gives a salt, the structure may show the parent alone.

Tests used:
Test in all cases: cell proliferation relative to vehicle (% of vehicle); higher = less growth inhibition
Details in all cases: 72 h
[1] = tested on: U2932 TK216-resistant clone 2
In short: (§1)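 Parental U2932 cells (ABC-DLBCL) and two clones made resistant to an ETS-targeting agent by almost a year of repeated exposure were treated for 72 h with 348 targeted inhibitors at 500 nM or 50 nM. MTT was then applied for 4 h, the reaction was stopped with 25% SDS, and absorbance was measured on a Cytation 3. Values express proliferation as percent of proliferating cells compared with DMSO vehicle.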

[2] = tested on: U2932 TK216-resistant clone 3
In short: as §1

U2932 parental = tested on: U2932 parental
In short: as §1

Compound | cell proliferation ([1]; 50 nM) | cell proliferation ([1]; 500 nM) | cell proliferation ([2]; 50 nM) | cell proliferation ([2]; 500 nM) | cell proliferation (U2932 parental; 50 nM) | cell proliferation (U2932 parental; 500 nM)
Oc1nc(-c2ccc(C(F)(F)F)cc2)nc2c1CSCC2 | 90.3 | 108 | 111 | 95.1 | 99.3 | 98.2
C=CC(=O)N1CCC[C@@H](n2nc(-c3ccc(Oc4ccccc4)cc3)c3c(N)ncnc32)C1 | – | – | – | – | 76 | 70.9
CC(C)Oc1ccc(C(=O)N[C@H](CNC(=O)CN(C)C)Cc2ccc(-c3cn4cccc([C@H](C)O)c4n3)cc2)cc1Cl | 45.4 | 15 | 34.3 | 14.4 | 47.6 | 14.6
C[C@@H]1C[C@H]2[C@@H]3CCC4=CC(=O)C=C[C@]4(C)[C@@]3(F)[C@@H](O)C[C@]2(C)[C@@]1(O)C(=O)CO [Dexamethasone (DHAP)] | 76.1 | 79 | 80.9 | 71.2 | 77.4 | 74.2
CC1(C)CCC(CN2CCN(c3ccc(C(=O)NS(=O)(=O)c4ccc(NCC5CCOCC5)c([N+](=O)[O-])c4)c(Oc4cnc5[nH]ccc5c4)c3)CC2)=C(c2ccc(Cl)cc2)C1 | 74.5 | 29.9 | 84.4 | 35.1 | 90.7 | 66.9
COc1cc([C@@H]2c3cc4c(cc3[C@@H](O[C@@H]3O[C@@H]5CO[C@@H](c6cccs6)O[C@H]5[C@H](O)[C@H]3O)[C@H]3COC(=O)[C@H]23)OCO4)cc(OC)c1O [Teniposide] | 59 | 8.54 | 83 | 19.8 | 67.7 | 16.8
O=C(CCCCCCC(=O)Nc1ccccc1)NO [Vorinostat (SAHA, MK0683)] | 108 | 91.3 | 107 | 88.9 | 98.2 | 81.6
CO[C@@]12[C@H](COC(N)=O)C3=C(C(=O)C(C)=C(N)C3=O)N1C[C@@H]1N[C@@H]12 [Mitomycin C] | 94.8 | 13.8 | 96.6 | 26.4 | 91.3 | 35.8
Nc1ccn([C@@H]2O[C@H](CO)[C@@H](O)[C@@H]2O)c(=O)n1 [Cytarabine] | 93.7 | 24 | 93.6 | 65.8 | 88.9 | 36
COc1cc2nccc(Oc3ccc(NC(=O)C4(C(=O)Nc5ccc(F)cc5)CC4)cc3)c2cc1OC | 102 | 98 | 100 | 106 | 95.4 | 99.2
N#C/C(=C(/N)Sc1ccc(N)cc1)c1ccccc1C(F)(F)F | 102 | 98 | 90.8 | 92.8 | 104 | 99.2
Nc1cccc2c1CN(C1CCC(=O)NC1=O)C2=O (stereo unspecified) [Lenalidomide (CC-5013)] | 107 | 98 | 102 | 96 | 98 | 99.7
O=c1c(O)c(-c2ccc(O)c(O)c2)oc2cc(O)cc(O)c12 [Quercetin] | 110 | 119 | 108 | 106 | 101 | 106
O=C(Nc1cccc(Nc2ncc(Br)c(NCCc3cnc[nH]3)n2)c1)N1CCCC1 | 95.7 | 87 | 103 | 77 | 99.6 | 68.1
COCCOc1ccc2c(c1)ncn2-c1ccc2cccc(N3CCC(N)CC3)c2n1 | 107 | 106 | 103 | 94 | 99.8 | 90.4
Cc1cc([C@@H](C)Nc2ccccc2C(=O)O)c2nc(N3CCOCC3)cc(=O)n2c1 | 107 | 95 | 103 | 95.3 | 99.9 | 101
O=C(/C=C/c1ccc2ccccc2n1)c1ccncc1 | 99.7 | 83.1 | 102 | 88.3 | 98.2 | 89.1
Oc1ccc(-c2nc(-c3ccc(F)cc3)c(-c3ccncc3)[nH]2)cc1 | 109 | 105 | 96.2 | 98.7 | 102 | 99.2
COC(=O)c1ccc([C@H]2c3[nH]c4ccccc4c3C[C@H](C(=O)OC)N2C(=O)CCl)cc1 | 85 | -2.9 | 84 | -4.49 | 100 | -1.25

Compound | cell proliferation ([1]; 50 nM) | cell proliferation ([1]; 500 nM) | cell proliferation ([2]; 50 nM) | cell proliferation ([2]; 500 nM) | cell proliferation (U2932 parental; 50 nM) | cell proliferation (U2932 parental; 500 nM)
COc1cc(Nc2c(C#N)cnc3cc(OCCCN4CCN(C)CC4)c(OC)cc23)c(Cl)cc1Cl [Bosutinib (SKI-606)] | 106 | 73.1 | 103 | 63.3 | 98.5 | 83.4
COc1cc2ncnc(Oc3ccc(CC(=O)Nc4cnn(C(C)C)c4)cc3)c2cc1OC | 100 | 104 | 104 | 98.5 | 97.7 | 95.7
O=C(NC[C@H](O)CO)c1ccncc1Nc1ccc(I)cc1F | 91 | 88.5 | 95.7 | 94.7 | 92.2 | 89.5
CO[C@@H](C(=O)N1Cc2[nH]nc(NC(=O)c3ccc(N4CCN(C)CC4)cc3)c2C1)c1ccccc1 | 97.2 | 84 | 77.8 | 71.7 | 71.8 | 69.5
CCc1c2c(nc3ccc(OC(=O)N4CCC(N5CCCCC5)CC4)cc13)-c1cc3c(c(=O)n1C2)COC(=O)[C@]3(O)CC [Irinotecan] | – | – | – | – | 94.3 | 50.5
CO[C@H]1C[C@@H]2CC[C@@H](C)[C@@](O)(O2)C(=O)C(=O)N2CCCC[C@H]2C(=O)O[C@H]([C@H](C)C[C@@H]2CC[C@@H](OC(=O)C(C)(CO)CO)[C@H](OC)C2)CC(=O)[C@H](C)/C=C(\C)[C@@H](O)[C@@H](OC)C(=O)[C@H](C)C[C@H](C)/C=C/C=C/C=C/1C | 68.3 | 64.8 | 65 | 65.1 | 59.6 | 58.9
COc1nc(OCc2cccc(-c3ccccc3)c2C)ccc1CNCCNC(C)=O [PD-1/PD-L1 inhibitor 2] | 95.9 | 89 | 94.4 | 82.7 | 104 | 91.5
C[C@@H](Oc1cc(-c2cnn(C3CCNCC3)c2)cnc1N)c1c(Cl)ccc(F)c1Cl | 97.6 | 74.4 | 86.4 | 61.9 | 89.9 | 56.5
CCNc1nc(Nc2cc(F)c(C(=O)N3CCOCC3)cc2OC)ncc1C(F)(F)F | 101 | 97.4 | 97.8 | 104 | 104 | 101
S=C(NCc1ccc2c(c1)OCO2)N1CCN(c2ncnc3c2oc2ccccc23)CC1 [Amuvatinib (MP-470)] | 102 | 109 | 107 | 104 | 100 | 101
C[S+]([O-])c1ccc(-c2nc(-c3ccc(F)cc3)c(-c3ccncc3)[nH]2)cc1 (stereo unspecified) | 109 | 101 | 93.4 | 94.4 | 106 | 101
CN1C(=O)C(Cc2c[nH]c3ccccc23)NC1=S (stereo unspecified) [Necrostatin-1] | 103 | 93.1 | 95.6 | 102 | 95 | 94.8
CN1CCC(Nc2nc(Nc3ccc(Oc4ccccc4)cc3)c3c(=O)[nH]cc(Br)c3n2)CC1 | 100 | 83.1 | 99.4 | 83.4 | 89.6 | 85.5
CC1(C)CC[C@]2(NC(=O)C(C)(F)F)CC[C@]3(C)[C@H](C(=O)C=C4[C@@]5(C)C=C(C#N)C(=O)C(C)(C)[C@@H]5CC[C@]43C)[C@@H]2C1 [Omaveloxolone (RTA-408)] | 95.5 | 10 | 103 | 23.8 | 93.8 | 14.7
CCCCCOC(=O)Nc1nc(=O)n([C@@H]2O[C@H](C)[C@@H](O)[C@H]2O)cc1F [Capecitabine] | 103 | 105 | 104 | 108 | 99.9 | 98.3
CCN(CC)CCNC(=O)c1ccc(N)cc1 [Procainamide HCl] | – | – | – | – | 93.9 | 95.9
CS(=O)(=O)N1CCN(Cc2cc3nc(-c4cccc5[nH]ncc45)nc(N4CCOCC4)c3s2)CC1 | – | – | – | – | 85.4 | 49.1
O=C(Nc1c[nH]nc1-c1nc2ccc(CN3CCOCC3)cc2[nH]1)NC1CC1 | 90.5 | 67.5 | 75.8 | 60.1 | 69.3 | 54.2
